# High-throughput results: PubChem, Small Molecule Screening Facility, UW Madison
# RMI-FANCM inh = disruptors of RMI1/RMI2 association with MM2 peptide – biochemical, fluorescence polarization, human, primary screen; AID 1159607, 2016; RMI core complex (RMI1/RMI2) binding to FANCM MM2 peptide, human; 0.58% of 70,000 active; FP signal (polarization) at 33 µM; RMI core complex with F-MM2 peptide; stronger effect = lower value; in the data active = FP signal below about 40
# An asterisk follows results filed as active; ! = a repeat was not active. Many of the other results were omitted from the sample, so hits are more common in it than they were.
SMILES,RMI-FANCM inh
Oc1ccccc1/C=N\NC(=S)NC1CC2C=CC1C2 (stereo not given),53
N#Cc1c(=O)[nH]c(O)c2c(=N)oc3ccc(Cl)cc3c12,10*
CN(C)c1ccc(CCCNC(=O)c2ccc(Cl)cc2)cc1,73
NC(=O)NC(=O)Cc1nc2ccccc2s1,53
O=C(O)Cc1csc(Nc2cccc(C(F)(F)F)c2)n1,68
CC1CCN(C(=O)CSCC(=O)Nc2nc(-c3ccc4c(c3)OCO4)cs2)CC1,69
C=CCN1C(=O)C(C)(C)COc2ccc(NS(=O)(=O)Cc3ccccc3Cl)cc21,65
N#C/C(=C\c1cn[nH]c1-c1ccccc1)c1nc2ccccc2s1,68
O=C(Nc1nc(-c2ccccn2)cs1)c1ccc2ncsc2c1,84
CCOc1ccccc1N1C(=O)/C(=C/C=C/c2ccco2)SC1=S,14*
O=S(=O)(Nc1cc(Br)c(O)c2ccccc12)c1ccc2ccccc2c1,29*
C/C(=N\NC(=O)CCCC(=O)O)c1c(-c2ccccc2)c2cc(Cl)ccc2[nH]c1=O,60
N/C(=N/OC(=O)c1ccc(-c2cccs2)s1)c1cccc(C(F)(F)F)c1,49
CCC(=O)Nc1cccc(-c2ccc(=O)n(C)n2)c1,53
CC1(C)COc2ccc(N)cc2NC1=O,37*
COc1cc2cc(=O)[nH]c(C)c2cc1OC,50
CN1C(=O)c2cccc(NC(=O)c3c(F)cccc3Cl)c2C1=O,69
COc1cccc2c1C(=O)c1c(O)c3c(c(O)c1C2=O)C[C@@](O)(C(C)=O)C[C@@H]3O[C@H]1C[C@H](N)[C@H](O)[C@H](C)O1,65
Cc1ccc(C)c(S(=O)(=O)n2cccn2)c1,63
Cc1cc(NC(=O)C(=O)NCC(c2ccc3c(c2)CCN3C)N2CCCCC2)c2ccccc2n1 (stereo not given),61
Nc1ccc(Cl)cc1-c1nc2ccccc2[nH]1,54
CCOC(=O)N1CCc2c(sc(NC(=O)c3cc(OC)cc(OC)c3)c2C#N)C1,68
CCOC(=O)CCc1c(C(=O)OCC)[nH]c2c1CC(=O)NC2,32*
CCC(=O)Oc1ccc(N2C(=O)c3ccccc3C2=O)cc1,31*
Cc1nnc(Nc2ccc(Cl)c(C(F)(F)F)c2)c2ccccc12,71
SMILES,RMI-FANCM inh
COc1cccc(NC(=S)NCCc2cc3c(OC)ccc(OC)c3[nH]c2=O)c1,72
COc1cc(/C=C/C(=O)Nc2nnc(-c3ccc(Cl)s3)o2)cc(OC)c1OC,71
NC(CO)C(=O)NNCc1ccc(O)c(O)c1O (stereo not given),-13*!
Cc1onc(-c2ccccc2Cl)c1C(=O)Nc1ccc2c(c1)OCC(C)(C)C(=O)N2,66
NNC(=O)C1C(C(=O)NN)C1c1ccccc1 (stereo not given),58
Nc1ccccc1SC1CC(=O)N(c2ccccc2)C1=O (stereo not given),53
O=c1[nH]nc(SCc2cccc(F)c2)n2nc(-c3ccco3)cc12,66
Nc1nc2ncc(C(=O)O)nc2c(=O)[nH]1,53
N#C/C(=N/Nc1ccc(Br)cc1)c1nc2ccccc2s1,50
O=C(CCCSc1ccc(NC(=O)c2cccs2)nn1)NCc1ccncc1,65
COC(=O)c1ccccc1NS(=O)(=O)c1cc(S(=O)(=O)Nc2ccccc2C(=O)OC)c2cccc3c2c1NC3=O,30*
CC(=O)C1C(=O)c2cccc([N+](=O)[O-])c2C1=O (stereo not given),53
O=C1C(=Cc2ccc(-c3ccc(C(F)(F)F)cc3[N+](=O)[O-])o2)C(=O)c2ccccc21,59
COc1ccc(-c2nc(SC(CC(=O)NCCN3CCOCC3)c3ccc(OC)cc3)n[nH]2)cc1 (stereo not given),22*
CCOC(=O)C(=Cc1ccc(-c2ccccc2[N+](=O)[O-])o1)C(=O)OCC,58
Cc1cc(NC(=O)c2cc3ccccc3o2)n(-c2nc3c(cnn3-c3ccccc3)c(=O)[nH]2)n1,58
O=C(Nc1nnc(-c2ccc(Br)cc2)o1)c1cc(Cl)ccc1[N+](=O)[O-],61
O=C(Cn1nnc(N2CCOCC2)n1)N/N=C\c1ccc(-c2cccc([N+](=O)[O-])c2)o1,53
O=C(CSc1nc2sc3c(c2c(=O)n1-c1ccccc1)CCCCC3)Nc1ccccc1,71
CCOC(=O)c1ccc(-c2ccc(/C=C3\SC(=O)NC3=S)o2)cc1,-42
Cc1c2c(n3c(nc4ccccc43)c1C#N)SCC2,24*
Cc1c(C(=O)N2CCN(C3c4ccccc4-c4ccccc43)CC2)cnn1-c1ccccc1,61
Cc1cccc(CN2CCN(C(c3ccccc3)c3ccc(Cl)cc3)CC2)c1 (stereo not given),66
N#Cc1c(-c2ccc3c(c2)OCO3)cc(-c2ccccc2O)[nH]c1=O,76
COCCN1CCCc2ccc(NC(=O)c3cc(C)cc(C)c3)cc21,65
Cc1cc(NS(=O)(=O)c2ccc(NC(=O)c3oc4cc(C)c(C)cc4c3C)cc2)nc(C)n1,17*
